Measurements from PubChem BioAssay (NCATS).
“And” between values parts separate entries of the source, which are not always exact repeats. Equal values may be shown once. Records with an inconclusive call do not appear. Entries that show only a call come without a potency. Unmarked numbers belong to inactive results. The source made the active and inactive calls. Calls follow the shape of the dose curve; as a rule, active = well fitted curve in the direction sought with a large enough effect; inconclusive = small, poorly fitted or top-dose-only effect, or another doubt; inactive = no such curve, though single readings can be large; an effect the other way counts as inactive or inconclusive.

Columns and labels:
[1] = system: MKL-2; assay: qHTS assay to identify novel small-molecules to repurpose for Merkel cell carcinoma treatment (AID 1296009); conditions: MCC and control cell lines, CellTiter-Glo viability, 72 h; series mostly up to 46 µM; also: nearly all actives have a fitted effect of over 60% in size
Outline: (§1)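 Cell viability measured by CellTiter-Glo following 72 hr compound treatment at 37 degree celsius, with NPC and MIPE libraries tested in 8- and 11-point concentration series.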

[2] = system: UISO; assay: as above; conditions: MCC and control cell lines, CellTiter-Glo viability, 72 h; series mostly up to 46 µM
Outline: as §1

[3] = system: WaGa; assay: as above; conditions: MCC and control cell lines, CellTiter-Glo viability, 72 h; series mostly up to 46 µM
Outline: as §1

[4] = system: C33A; assay: Primary qHTS to identify gynecologic anti-cancer compounds using libraries of approved drugs and bioactive compounds (AID 1345084); conditions: Gynecologic cancer cell panel viability, ATPlite luminescence, 48 h; series mostly up to 57.5 µM; also: nearly all actives have a fitted effect of over 55% in size
Outline: (§2)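 Five-concentration response, 48 h; readout is ATP-driven luciferase luminescence.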

[5] = system: CASKI; assay: as above; conditions: Gynecologic cancer cell panel viability, ATPlite luminescence, 48 h; series mostly up to 57.5 µM
Outline: as §2

[6] = system: Es-2; assay: as above; conditions: Gynecologic cancer cell panel viability, ATPlite luminescence, 48 h; series mostly up to 57.5 µM
Outline: as §2

[7] = system: HeLa; assay: as above; conditions: Gynecologic cancer cell panel viability, ATPlite luminescence, 48 h; series mostly up to 57.5 µM
Outline: as §2

[8] = system: Hek293T; assay: as above; conditions: Gynecologic cancer cell panel viability, ATPlite luminescence, 48 h, control line for the selectivity index; series mostly up to 57.5 µM
Outline: as §2

[9] = system: JEG-3; assay: as above; conditions: Gynecologic cancer cell panel viability, ATPlite luminescence, 48 h; series mostly up to 57.5 µM
Outline: as §2

[10] = system: OV90; assay: as above; conditions: Gynecologic cancer cell panel viability, ATPlite luminescence, 48 h; series mostly up to 57.5 µM
Outline: as §2

[11] = system: PA-1; assay: as above; conditions: Gynecologic cancer cell panel viability, ATPlite luminescence, 48 h; series mostly up to 57.5 µM
Outline: as §2

[12] = system: SKOV3; assay: as above; conditions: Gynecologic cancer cell panel viability, ATPlite luminescence, 48 h; series mostly up to 57.5 µM
Outline: as §2

[13] = system: Tov-21-G; assay: as above; conditions: Gynecologic cancer cell panel viability, ATPlite luminescence, 48 h; series mostly up to 57.5 µM
Outline: as §2

[14] = system: Tov112D; assay: as above; conditions: Gynecologic cancer cell panel viability, ATPlite luminescence, 48 h; series mostly up to 57.5 µM
Outline: as §2

[15] = Drug repurposing screens with cells derived from glioblastoma tumor samples (AID 1345199); conditions: GBM patient neurospheres viability, ATP luminescence, 48 h; also: nearly all actives have a fitted effect of over 40% in size; also: potency is read from the fitted curve at half-maximal effect
Outline: (§3)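 Primary testing used CD133+ neurospheres from four GBM patients, seven concentrations, 48 h exposure and ATP-based viability; confirmation added three slower-growing patient lines.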

[16] = system: CAOV3; assay: Primary qHTS to identify gynecologic anti-cancer compounds using libraries of approved drugs and bioactive compounds (AID 1345084); conditions: Gynecologic cancer cell panel viability, ATPlite luminescence, 48 h; series mostly up to 57.5 µM; also: nearly all actives have a fitted effect of over 55% in size
Outline: as §2

[17] = system: astro; assay: Drug repurposing screens with cells derived from glioblastoma tumor samples (AID 1345199); conditions: viability, ATP luminescence, 48 h; series mostly up to 45.9 µM; also: nearly all actives have a fitted effect of over 40% in size; also: potency is read from the fitted curve at half-maximal effect
Outline: as §3

[18] = at 45.9 µM (top of the series), tumour line B
[19] = at 45.9 µM (top of the series), tumour line D
[20] = at 46 µM (top of the series), tumour line A
[21] = at 46.1 µM (top of the series), tumour line C
[22] = at 20 µM (top of the series), tumour line C
[23] = at 21.2 µM (top of the series), tumour line B

Cc1onc(-c2c(Cl)cccc2Cl)c1C(=O)N[C@@H]1C(=O)N2[C@@H]1SC(C)(C)[C@@H]2C(=O)O
Potency [1]: inactive
Potency [2]: inactive
Potency [3]: inactive
Potency [4]: inactive
Potency [5]: inactive
Potency [6]: inactive
Potency [7]: inactive
Potency [8]: inactive
Potency [9]: inactive
Potency [10]: inactive
Potency [11]: inactive
Potency [12]: inactive
Potency [13]: inactive
Potency [14]: inactive
activity, negative = cell killing [15, 18]: -4.57%
activity, negative = cell killing [15, 19]: -12.2%
activity, negative = cell killing [15, 20]: -8.27%
activity, negative = cell killing [15, 21]: 12.2%

O=c1[nH]c(=O)n([C@H]2CCCO2)cc1F
Potency [1]: inactive
Potency [2]: inactive
Potency [3]: inactive
Potency [4]: inactive
Potency [16]: inactive
Potency [5]: inactive
Potency [6]: inactive
Potency [7]: inactive
Potency [8]: inactive
Potency [9]: inactive
Potency [10]: inactive
Potency [11]: inactive
Potency [13]: inactive
Potency [14]: inactive

C[C@H](O)C(=O)Nc1c(I)c(C(=O)NC(CO)CO)c(I)c(C(=O)NC(CO)CO)c1I
Potency [1]: inactive
Potency [2]: inactive
Potency [3]: inactive
Potency [4]: inactive
Potency [16]: inactive
Potency [5]: inactive
Potency [6]: inactive
Potency [7]: inactive
Potency [9]: inactive
Potency [11]: inactive
Potency [12]: inactive
Potency [13]: inactive
Potency [14]: inactive
activity, negative = cell killing [15, 22]: 2.37%
activity, negative = cell killing [15, 23]: -6.73%
activity, negative = cell killing ([15]; at 21.2 µM (top of the series), tumour line D): -12.3%
activity, negative = cell killing ([15]; at 21.3 µM (top of the series), tumour line A): -8%
Potency [17]: inactive

C[C@@H]1C[C@H]2[C@@H]3C[C@H](F)C4=CC(=O)C(Cl)=C[C@]4(C)[C@@]3(F)[C@@H](O)C[C@]2(C)[C@@]1(O)C(=O)CO
Potency [1]: inactive
Potency [2]: inactive
Potency [3]: inactive
Potency [4]: inactive
Potency [5]: inactive
Potency [6]: inactive
Potency [7]: inactive
Potency [8]: inactive
Potency [9]: inactive
Potency [10]: inactive
Potency [11]: inactive
Potency [12]: inactive
Potency [13]: inactive
Potency [14]: inactive
activity, negative = cell killing [15, 18]: -15.9%
activity, negative = cell killing [15, 19]: -23.3%
activity, negative = cell killing [15, 21]: -24.8%
Potency [17]: inactive

CCN(CCCCOC(=O)c1ccc(OC)c(OC)c1)C(C)Cc1ccc(OC)cc1 (stereo not given)
Potency [1]: inactive
Potency [2]: inactive
Potency [3]: inactive
Potency [4]: inactive
Potency [16]: inactive
Potency [5]: inactive
Potency [6]: inactive
Potency [7]: inactive
Potency [8]: inactive
Potency [9]: inactive
Potency [11]: inactive
Potency [12]: inactive
Potency [13]: inactive
Potency [14]: inactive
activity, negative = cell killing [15, 22]: -2.24%
activity, negative = cell killing [15, 23]: -9.34%
Potency ([15]; tumour line A): 5.62 µM (active)
Potency [17]: inactive

NC[C@H]1O[C@H](O[C@H]2[C@H](O)[C@@H](O[C@H]3O[C@H](CO)[C@@H](O)[C@H](N)[C@H]3O)[C@H](N)C[C@@H]2N)[C@H](N)[C@@H](O)[C@@H]1O
Potency [1]: inactive
Potency [2]: inactive
Potency [3]: inactive
Potency [4]: inactive
Potency [5]: inactive
Potency [6]: inactive
Potency [7]: inactive
Potency [8]: inactive
Potency [9]: inactive
Potency [10]: inactive
Potency [11]: inactive
Potency [12]: inactive
Potency [13]: inactive
Potency [14]: inactive
activity, negative = cell killing [15, 18]: -3.08% and -15.5%
activity, negative = cell killing [15, 19]: -22.4% and -15.3%
activity, negative = cell killing [15, 20]: -11.7%
activity, negative = cell killing [15, 21]: -0.491% and -12.3%
Potency [17]: inactive
